High-throughput results from PubChem.
D3 antag = qHTS of D3 Dopamine Receptor Antagonist: qHTS | 360,000 compounds, 2.5% hits | AID 652054, 2013 | D(3) dopamine receptor (Homo sapiens), P35462 | max response, negative = inhibition, % | D3R cells, DiscoveRx beta-arrestin luminescence, antagonist mode; active compounds read low; in the data active = max response below about -50%; inconclusive = no clear call, values can overlap the other calls; note: % is set by controls: 0 for no effect and ±100 for the full control effect
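Cells expressing the human receptor were seeded at 1500 cells/well, incubated overnight at 37 degrees C in 5% CO2, then exposed to library compounds with dopamine controls for 90 minutes at 37 degrees C before luminescent detection.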
DRD3 agonist = qHTS of D3 Dopamine Receptor Agonist: qHTS | D(3) dopamine receptor (Homo sapiens), P35462 | D3R DiscoveRx beta-arrestin cells, luminescence, 90 min | max activation, % | 410,000 compounds, 0.58% hits; in the data active = max activation above about 30%; note: 0% is about no effect
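Agonist-mode cell screen: cells plated at 1500/well and incubated overnight at 37 °C, then exposed to library compounds for 90 min at 37 °C. Detection reagent was added for 30–60 min at room temperature, and luminescence was read.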
D1 agonist = Allosteric Agonists of the Human D1 Dopamine Receptor: qHTS | D(1A) dopamine receptor (Homo sapiens), P21728 | HEK293 T-REx D1 cells, calcium flux, agonist mode | activation, % at 2 µM | 360,000 compounds, 1% hits | AID 504660, 2011; in the data active = activation above about 30%; note: 0% is about no effect
Target sequence (P21728 whole entry, looked up): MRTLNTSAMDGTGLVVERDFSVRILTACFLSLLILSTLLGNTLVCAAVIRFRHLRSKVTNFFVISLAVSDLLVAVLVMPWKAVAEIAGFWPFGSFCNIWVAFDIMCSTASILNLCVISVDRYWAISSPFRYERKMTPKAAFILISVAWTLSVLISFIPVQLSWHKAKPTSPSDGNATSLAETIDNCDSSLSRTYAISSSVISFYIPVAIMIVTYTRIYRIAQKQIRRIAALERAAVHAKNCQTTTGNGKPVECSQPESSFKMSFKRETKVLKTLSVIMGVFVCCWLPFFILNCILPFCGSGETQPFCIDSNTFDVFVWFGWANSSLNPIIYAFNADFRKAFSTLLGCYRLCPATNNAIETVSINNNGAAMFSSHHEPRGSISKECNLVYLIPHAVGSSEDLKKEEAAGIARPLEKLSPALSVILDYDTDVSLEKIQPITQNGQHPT
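Tetracycline-induced HEK293 TREx D1 cells, force-coupled to calcium signalling, were dye-loaded with a no-wash calcium kit. Compound was pin-added after a 10 s baseline. Fluorescence was read kinetically at 1 cycle/s for 180 s, with calcium rises flagged as agonism.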
D1 potentiator = Potentiators of Human D1 Dopamine Receptor: qHTS; D(1A) dopamine receptor (Homo sapiens), P21728; HEK293 TREx D1 cells, calcium flux, dopamine EC20 potentiation; potentiation, % at 10 µM; 360,000 compounds, 0.036% hits; AID 504651, 2011; in the data active = potentiation above about 30%; note: 0% is about no effect
Chronic BCR inh = qHTS Assay to Find Inhibitors of Chronic Active B-Cell Receptor Signaling. ABC-DLBCL IkBa-CBG/CBR reporter, luminescence ratio, 4 h. Potency, µM (series often up to 46.1 µM), without a hit: top-dose activity change, negative = inhibition, most hits filed as inhibitors. 340,000 compounds, 0.05% hits. AID 493014, 2011; active = well fitted inhibition curve with a large enough effect in the signal ratio, with a control signal flat, not every such curve was filed as active; inconclusive = small, poorly fitted or top-dose-only effect, or effect the other way, or a change in a side signal; the % refers to the signal ratio;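 note: potency is the fitted concentration of half-maximal effect; plate controls were basal doxycycline-induced cells for no effect and cells given 10 µM MG132 for full effect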
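TMD8 ABC-DLBCL cells carrying doxycycline-inducible green luciferase fused to IkappaBalpha plus unfused red luciferase were exposed to compounds (up to 46 uM) for 4 hrs at 37C. Activity came from the overlap-corrected green/red luminescence ratio.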
D1 antag = Antagonist of Human D 1 Dopamine Receptor: qHTS | D(1A) dopamine receptor (Homo sapiens), P21728 | HEK293 TREx D1 cells, calcium flux, dopamine EC80; active compounds read low | activity change, negative = inhibition, % at 10 µM | 360,000 compounds, 3.2% hits; in the data active = activity change below about -30%; note: % is set by controls: 0 for no effect and ±100 for the full control effect
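Antagonism measured as reduced calcium response to an EC80 dopamine addition following 180 s compound pre-read; cells were inducible HEK293 Trex D1 plated overnight at 30 C, read kinetically at 1 cycle/sec.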
* = called active by the depositor; ? = inconclusive; . = no result given. An excerpt weighted towards active compounds, which were near 6% of everything screened.

SMILES	D3 antag	DRD3 agonist	D1 agonist	D1 potentiator	Chronic BCR inh	D1 antag
Cc1ccc(C)c(NC(=O)CSc2nncn2C)c1	-19	-3	-3	-5	1%	-33*
Cc1cccc(-n2ncc3c(N4CCCC(C)C4)ncnc32)c1 (stereo unspecified)	.	2	8	3	?	15
COc1ccc(OCC(=O)Nc2ccc(N3CCN(C(=O)c4ccco4)CC3)cc2)cc1	3	5	6	-6	-19%	-8
COc1ccc(-c2c3c(=O)n(C)c(=O)n(C)c3c3n2-c2ccccc2NC3c2ccc(OC)cc2)cc1 (stereo unspecified)	.	-14	1	-3	.	-14
O=C(CS(=O)Cc1ccco1)NC/C=C\COc1cc(CN2CCCCC2)ccn1 (stereo unspecified)	.	-13	.	.	.	.
COc1cccc(C2CC(=O)N3CN(C4CCCCC4)CSC3=C2C#N)c1 (stereo unspecified)	.	0	-1	3	.	-3
Cc1ccc(-n2c(-c3ccccc3)c[nH]c2=S)cc1	0	41*	1	1	-3%	8
COC(=O)c1ccccc1NC(=O)Cn1nc(C(F)(F)F)c2c1CCCC2	.	-24	26	-1	.	9
C[C@]12CCC(O)CC1CCC1C2CC[C@]2(C)C(c3cc(C(F)(F)F)n[nH]3)CCC12 (stereo partly specified)	127	7	43*	-7	5%	-5
Cc1ccc(-c2nc(CCNC(=O)C(=O)Nc3ccc(F)cc3F)cs2)cc1	.	11	9	-4	.	-8
Cc1ccc(NC(=O)Cc2ncon2)cc1Cl	6	1	1	-3	-18%	-45*
N#Cc1ccccc1NC(=O)CSc1ncn[nH]1	.	-16	1	-3	.	-35*
COc1ccc(-c2[nH]c3ccccc3c2SCCNC(=O)c2ccc(S(=O)(=O)N(C)C)cc2)cc1	.	2	1	2	.	10
CCCS(=O)(=O)c1nc(S(=O)(=O)c2ccc(C)cc2)c(N(C)Cc2ccccc2)s1	.	-16	35*	-2	.	-21
Nn1c(SCC(=O)Nc2ccccc2F)nc2ccccc2c1=O	35	40*	8	-3	-1%	-29
Cc1ccc(NC(=O)CSc2nc3nccnc3c(=O)n2CCc2c[nH]c3ccccc23)cc1C	.	-3	6	-3	.	-2
O=C(CCN1C(=O)C2C3C=CC(C4CC34)C2C1=O)Oc1ccc(Br)cc1 (stereo unspecified)	-15	-9	2	-10	-1%	-62*
COc1cc(C(=O)Nc2ccc(-c3nc4cc(C)c(C)cc4o3)cc2)cc(OC)c1OC	.	9	0	0	.	-9
COc1cc(NS(=O)(=O)c2ccc3c(c2)CC(C)N3C(=O)C2CCC2)cc(OC)c1OC (stereo unspecified)	.	.	-2	0	.	6
C#CCNC(=O)C1=C[C@H](C2CCCCC2)C[C@H](OCc2ccc(CO)cc2)O1	15	8	9	-4	-5%	-35*
COC(=O)c1[nH]c2cc(OC)ccc2c1NC(=O)CN1CCC(C(N)=O)(N2CCCCC2)CC1	-9	1	-1	-2	5%	18
O=C(CCN1CCN(c2ccc(Cl)cc2)CC1)Nc1nccs1	-66*	8	11	17	4%	3
Cc1nc2sc(C(N)=O)c(N)c2c2c1CCCC2	9	3	4	-3	?	-30*
COc1cc(S(=O)(=O)N2CCN(C)CC2)ccc1Cl	-87*	0	-3	-4	-4%	9
COc1cc(CC(=O)OCC(=O)NCc2ccc(C)cc2)cc(OC)c1OC	-1	-3	2	6	0%	21
SMILES	D3 antag	DRD3 agonist	D1 agonist	D1 potentiator	Chronic BCR inh	D1 antag
CCc1nc2ccc(C(=O)N3CCN(S(=O)(=O)CC)CC3)cn2c1N(C)C(=O)c1cccc(OC)c1	?	-9	.	.	.	.
Cc1cc(C)cc(Nc2cc(C(=O)NCCCN(C)C3CCCCC3)c3ccccc3n2)c1	.	21	44*	-1	.	-26
OCCCNc1ncnc2c1cnn2-c1ccc(Cl)cc1	1	3	16	-11	?	-36*
O=C(NC1CCCCC1)C(c1ccccc1)n1c(=O)c(-c2ccco2)nc2ccccc21 (stereo unspecified)	-3	2	.	.	.	.
CN(C)S(=O)(=O)c1cccc(NC(=O)c2cnccn2)c1	.	.	1	1	0%	3
FC(F)(F)c1cc(-c2cccs2)nc(-n2cc(Br)cn2)n1	16	10	1	2	12%	4
CCN1CCSc2ccc(C(=O)NCc3ccc(F)cc3)cc21	.	-20	2	2	.	-2
CC(C)c1ccc(CN2CCN(C(=O)CSc3nnnn3C3CC3)CC2)cc1	1	-6	5	-2	-16%	-36*
CCOC(=O)c1cc([N+](=O)[O-])cc([N+](=O)[O-])c1Sc1ncnc2nc[nH]c12	-86*	-25	.	.	.	.
N#C/C(=C(/O)COc1ccc(Cl)cc1)c1nc2ccccc2s1	-5	0	22	-6	?	-14
COc1cc(C)c(S(=O)(=O)N2CCOCC2)cc1C	-85*	-1	-2	-3	-3%	-3
COc1cc(NC(=O)c2ccno2)cc(C(=O)Nc2cccc(C(F)(F)F)c2)c1	7	15	20	-2	-4%	-21
CCNC(=S)NC1CC2CCCC(C1)N2Cc1ccc(C)cc1 (stereo unspecified)	-118*	-8	6	-6	4%	6
CC(=NNC(=S)N1CCCCC1)c1cccc(C)n1	-107*	2	.	.	.	.
COc1ccc2c(Sc3ccccc3)c(C(=O)NCC(C)c3ccccc3)[nH]c2c1 (stereo unspecified)	.	2	4	-2	.	-5
Cc1cn2c(=O)cc(COc3ccccc3NC(=O)c3ccc(Cl)cc3)nc2s1	.	-12	1	-3	.	-12
CCN1C[C@@H]2[C@@H]3C(=O)N(Cc4ccccc4)C(=O)[C@@H]3[C@](C)(C1=O)N2C(=O)c1ccccc1	0	43*	.	.	.	.
COC(=O)c1sccc1NC(=O)Nc1ccccc1OC	-9	1	-1	-8	?	-80*
